Several values for one entry are separate records, joined by “and”; a condition that tells them apart may be missing. Equal entries are not always repeated. Among all 5,500 compounds or so, about 2,000 (36%) were called active. About 18% were inconclusive and are not listed. No stated cut-off is given here; in the data, active means normalized growth mostly below about 0.91 (no sharp cut-off); inconclusive means no clear call, values can overlap the other calls; inactive means mostly above about 0.92. The list shows a part of the results.
Assay: chemical genetic growth profiling, strain panel (AID 1159580);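 further: tested at 20 µM; growth read once vehicle control cultures reached saturation at 30 °C; 1 = growth at the plate median or of vehicle wells; lower values mean less growth of the strain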
Settings: S. cerevisiae deletion strains, growth OD

Measured: normalized growth

COc1cc2c(cc1OC)C1Cc3ccc(OC)c(OC)c3CN1CC2 (stereo unspecified)
inactive: locus YAL021C, strain ccr4, hits give low values 0.983 | locus YAL026C, strain drs2, hits give low values 0.972 | locus YAL030W, strain snc1, hits give low values 0.983 | locus YBL061C, strain skt5, hits give low values 0.976 | locus YBR009C, strain hhf1, hits give low values 0.972 | locus YBR021W, strain FUR4, hits give low values 0.981 | locus YBR023C, strain chs3, hits give low values 0.968 | locus YBR171W, strain sec66, hits give low values 0.965 | locus YBR229C, strain ROT2, hits give low values 0.985 | locus YBR231C, strain swc5, hits give low values 0.983 | locus YBR279W, strain paf1, hits give low values 0.983 | locus YCL011C, strain gbp2, hits give low values 0.985 | locus YCL016C, strain dcc1, hits give low values 0.999 | locus YCL029C, strain bik1, hits give low values 0.998 | locus YCL061C, strain MRC1, hits give low values 0.983 | locus YCL069W, strain vba3, hits give low values 0.955 | locus YCR088W, strain abp1, hits give low values 0.979 | locus YDL005C, strain med2, hits give low values 0.974 | locus YDL035C, strain GPR1, hits give low values 1 | locus YDL040C, strain nat1, hits give low values 0.987 | locus YDL074C, strain BRE1, hits give low values 0.989 | locus YDL101C, strain DUN1, hits give low values 1 | locus YDL134C, strain PPH21, hits give low values 1.03 | locus YDL185W, strain tfp1, hits give low values 0.984 | locus YDL192W, strain arf1, hits give low values 0.991 | locus YDR001C, strain nth1, hits give low values 0.984 | locus YDR069C, strain doa4, hits give low values 0.972 | locus YDR101C, strain arx1, hits give low values 0.988 | locus YDR137W, strain rgp1, hits give low values 0.967 | locus YDR159W, strain sac3, hits give low values 0.972 | locus YDR162C, strain NBP2, hits give low values 1.06 | locus YDR195W, strain ref2 0.955 | locus YDR297W, strain sur2, hits give low values 0.975 | locus YDR318W, strain mcm21, hits give low values 1 | locus YDR334W, strain swr1, hits give low values 0.965 | locus YDR335W, strain msn5, hits give low values 0.97 | locus YDR388W, hits give low values 0.985 | locus YDR392W, strain spt3, hits give low values 0.982 | locus YDR502C, strain sam2, hits give low values 1 | locus YEL003W, strain gim4, hits give low values 0.978 | locus YEL037C, strain rad23, hits give low values 0.982 | locus YEL061C, strain CIN8 (second series), hits give low values 0.95 | locus YEL061C, strain CIN8, hits give low values 1.02 | locus YER015W, strain faa2, hits give low values 0.984 | locus YER016W, strain bim1, hits give low values 0.97 | locus YER110C, hits give low values 0.982 | locus YER111C, strain swi4, hits give low values 0.973 | locus YER155C, strain BEM2 (second series), hits give low values 0.972 | locus YER155C, strain BEM2, hits give low values 0.988 | locus YER167W, strain BCK2, hits give low values 0.998 | locus YFR010W, strain ubp6, hits give low values 0.96 | locus YGL078C, strain dbp3, hits give low values 0.985 | locus YGL086W, strain mad1, hits give low values 0.955 | locus YGL167C, strain pmr1, hits give low values 0.978 | locus YGL173C, strain kem1, hits give low values 0.987 | locus YGL227W, strain vid30, hits give low values 0.979 | locus YGL240W, strain doc1, hits give low values 0.973 | locus YGL248W, strain PDE1, hits give low values 1.03 | locus YGL253W, strain hxk2, hits give low values 0.97 | locus YGR135W, strain pre9, hits give low values 1.01 | locus YGR252W, strain gcn5, hits give low values 1.01 | locus YHR013C, strain ard1, hits give low values 0.977 | locus YHR027C, strain rpn1, hits give low values 1 | locus YHR030C, strain SLT2, hits give low values 0.996 and 0.965 | locus YHR079C, strain IRE1 (second series), hits give low values 0.995 | locus YHR079C, strain IRE1, hits give low values 0.979 | locus YHR094C, strain hxt1, hits give low values 0.978 | locus YHR129C, strain ARP1, hits give low values 1 | locus YHR142W, strain chs7, hits give low values 0.976 | locus YHR200W, strain rpn10, hits give low values 0.992 | locus YIL066C, strain RNR3, hits give low values 1.02 | locus YIL073C, strain SPO22, hits give low values 1.05 | locus YIL125W, strain kgd1, hits give low values 1 | locus YIR030C, strain dcg1, hits give low values 0.987 | locus YJL092W, strain hpr5, hits give low values 0.952 | locus YJL095W, strain BCK1 (second series), hits give low values 0.975 | locus YJL095W, strain BCK1, hits give low values 1.04 and 0.988 | locus YJL115W, strain asf1, hits give low values 0.967 | locus YJL129C, strain trk1, hits give low values 0.956 | locus YJL134W, strain LCB3, hits give low values 0.983 | locus YJL154C, strain vps35, hits give low values 0.981 | locus YJL164C, strain tpk1, hits give low values 0.99 | locus YJL166W, strain qcr8, hits give low values 0.99 | locus YJL168C, strain set2, hits give low values 0.989 | locus YJL187C, strain SWE1 (second series), hits give low values 1.01 | locus YJR043C, strain POL32, hits give low values 1.01
